# Where “and” joins values, the source holds several entries; their conditions need not be identical. Identical values can stand only once. Values without a mark were called inactive. Calls of active or inactive are those of the source. Unless noted, no stated cut-off is given here; in the data, active means inhibition above about 33%; inactive means the rest.
# Biological target: Steroidogenic factor 1 (Homo sapiens) (UniProt Q13285)
# Assay: SF1 (NR5A1) inverse agonists, counter-screen for LRH-1 inverse agonist project, cell-based, luminescence, high throughput (AID 651614; in the data active means inhibition above about 44%;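 further: cells cotransfected with StAR promoter reporter and SF1 expression vector; 0% = vehicle on cells with receptor and 100% = vehicle on cells lacking receptor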)
# Details: cell-based SF1 luciferase reporter, at 3.6 µM, hits give high values
# Chain of Steroidogenic factor 1 (Homo sapiens) (Q13285 whole entry, looked up): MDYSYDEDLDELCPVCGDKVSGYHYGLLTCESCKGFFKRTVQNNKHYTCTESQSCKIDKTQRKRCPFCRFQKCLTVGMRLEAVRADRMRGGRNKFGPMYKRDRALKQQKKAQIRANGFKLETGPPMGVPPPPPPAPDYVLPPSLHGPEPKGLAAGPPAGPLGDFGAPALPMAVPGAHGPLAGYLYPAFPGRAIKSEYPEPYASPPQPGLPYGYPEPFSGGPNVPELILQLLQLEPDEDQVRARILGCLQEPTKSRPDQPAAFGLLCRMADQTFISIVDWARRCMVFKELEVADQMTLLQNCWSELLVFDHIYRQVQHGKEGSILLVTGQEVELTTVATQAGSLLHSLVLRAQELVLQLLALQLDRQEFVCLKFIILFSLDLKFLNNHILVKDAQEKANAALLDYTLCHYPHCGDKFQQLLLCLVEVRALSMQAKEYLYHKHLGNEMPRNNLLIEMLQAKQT
row,SMILES,inhibition
1,COc1ccc(C2=Nn3c(nnc3-c3ccccc3OC)SC2)cc1OC,64% (active)
2,CCn1c(=NC(=O)CCS(=O)(=O)c2ccccc2)sc2cccc(OC)c21,70.3% (active)
3,O=C(c1cc(-c2ccco2)nc2ccccc12)N(Cc1nnc(-c2ccc(Cl)cc2)o1)C1CC1,2.98%
4,Cc1ccc(NC(=O)CN2CCC(NC(=O)C3CCCCC3)CC2)c(Br)c1,44.9% (active)
5,Cc1ccc(Cn2nc(C)c(NC(=O)c3noc4c3CCCCC4)c2C)cc1,50.7% (active)
6,CCOC(=O)C(C)Oc1cccc2c(=O)n(CC(=O)Nc3ccc(OCC)cc3)ccc12 (stereo not given),58.8% (active)
7,COc1ccc(C2=CC(=O)CC(C)(C)C2)cc1OC,51.9% (active)
8,Cc1cc(C)c2c(NC(=O)CCl)nn(C)c2n1,68.7% (active)
9,CCCCNC(=O)CSc1nc2ccc(NC(=O)CSc3nnc(COc4ccccc4C)n3C)cc2s1,61.3% (active)
10,O=C(CN1CCN(S(=O)(=O)c2cc(Cl)ccc2Cl)CC1)Nc1ccc2c(c1)OCCO2,59.1% (active)
11,CCCN1Cc2cccc(C(=O)NC(C)c3cccs3)c2C1=O (stereo not given),27.5%
12,O=[N+]([O-])c1ccc(Sc2nnnn2-c2ccccc2)c(Cl)c1,37.7%
13,CCOc1ccc(Br)cc1/C(C)=N\NC1=NCCN1,36.7%
14,COc1ccc(C2=CC(=O)OC3(CCCC3)O2)cc1,54.5% (active)
15,O=C(CCl)NCc1cc(-c2ccc(Cl)cc2)no1,72.3% (active)
16,CCN1CCN(c2ccc(S(=O)(=O)N3CCCCC3)cc2NC(=O)/C=C/c2ccc([N+](=O)[O-])cc2)CC1,49.4% (active)
17,Cc1ccc(C)c(NC(=O)CSc2nnc(-c3ccccc3)n2N)c1,44.7% (active)
18,COc1ccc(CC(N)c2csc(Nc3ncccn3)n2)cc1 (stereo not given),33.1%
19,Cc1cccc(NC(=O)CSC2=NN3CCCC(=O)N=C3S2)c1C,49% (active)
20,Cc1cc(-c2nn3c(-c4ccccc4)nnc3s2)c2ccccc2n1,22.6%
21,CN(Cc1cccs1)c1nc(-c2cccnc2)nc2ccccc12,43% (active)
22,COc1ccc(NC(=O)CSc2nnc(-c3ccccn3)n2N)cc1Cl,49.4% (active)
23,CCCc1cc(NCC2CCCO2)n2c(nc3ccccc32)c1C#N (stereo not given),35.5%
24,COc1cccc2c1C(=O)c1c(O)c3c(c(O)c1C2=O)C[C@@](O)(C(C)=O)C[C@@H]3O[C@H]1C[C@H](N)[C@H](O)[C@H](C)O1,94.4% (active)
25,CCc1ccccc1NC(=O)CSc1nnc([C@@H](NC(=O)OC(C)(C)C)C(C)CC)o1 (stereo not given in full),30.1%

# System: not listed separately
# Assay: VP16 transactivation reporter inhibitors, counter-screen for LRH-1 inverse agonist project, cell-based, luminescence, high throughput (AID 651615)
# Details: Gal4-VP16 luciferase reporter cells, at 3.6 µM, hits give high values
row,SMILES,inhibition
1,COc1ccc(NC(=O)Cn2c(C)cc(=O)c3ccccc32)cc1,35.1% (active)
2,CCN(CC)S(=O)(=O)c1ccc(N2CCOCC2)c(NC(=O)c2[nH]c(C)c(C(C)=O)c2C)c1,-200%
3,COc1ccc2c(c1)/C(=C/c1cc(OC)c(OC)c(OC)c1)C(=O)N2,41.6% (active)
4,C[n+]1c2cc(N)ccc2cc2ccc(N)cc21,95.3% (active) and 92.1% (active)
5,CC(Cl)C(=O)Nc1ncc(C(F)(F)F)cc1Cl (stereo not given),-7.63%
6,COc1c(/C=N/NC(N)=S)c(C)nn1-c1ccccc1,-8.71%
7,CC(C)N1CCc2c(sc(NC(=O)c3ccc([N+](=O)[O-])o3)c2C(N)=O)C1,-8.36%
8,C=CCOc1ccccc1CN(C(=O)CCl)c1ccc2c(c1)OCO2,-54.5%
9,Cc1no[n+]([O-])c1COc1ccc(/C=N/n2nnnc2N)cc1,0.06%
10,O=C(NCc1ccc2c(c1)OCO2)c1cc([N+](=O)[O-])ccc1N1CCCCC1,30.3%
11,CCc1cc(=O)oc2c(C)c(OCC(=O)NCCN3CCOCC3)ccc12,-8.24%
12,CO/N=C\C(=N\Nc1ccc(OC)cc1)C(=O)c1ccccc1,5.9%
13,Cc1cccc(NC(=O)COC(=O)Cc2cccs2)c1C,14.1%
14,CC(=O)Nc1cc(-c2ccc(F)cc2)cn2c(-c3ccc(S(C)(=O)=O)cc3)cnc12,-16.1%
15,CC(=O)N1CCN(c2ccc(NC(=O)c3cccc([N+](=O)[O-])c3)cc2)CC1,-19.9%
16,COc1ccc(C2=Nn3c(nnc3-c3ccccc3OC)SC2)cc1OC,11.1%
17,CCn1c(=NC(=O)CCS(=O)(=O)c2ccccc2)sc2cccc(OC)c21,69.2% (active)
18,O=C(c1cc(-c2ccco2)nc2ccccc12)N(Cc1nnc(-c2ccc(Cl)cc2)o1)C1CC1,-2.77%
19,Cc1ccc(NC(=O)CN2CCC(NC(=O)C3CCCCC3)CC2)c(Br)c1,7.56%
20,Cc1ccc(Cn2nc(C)c(NC(=O)c3noc4c3CCCCC4)c2C)cc1,-1.13%

row,SMILES,inhibition
1,CCOC(=O)C(C)Oc1cccc2c(=O)n(CC(=O)Nc3ccc(OCC)cc3)ccc12 (stereo not given),-11.2%
2,COc1ccc(C2=CC(=O)CC(C)(C)C2)cc1OC,11.7%
3,Cc1cc(C)c2c(NC(=O)CCl)nn(C)c2n1,-39.7%
4,CCCCNC(=O)CSc1nc2ccc(NC(=O)CSc3nnc(COc4ccccc4C)n3C)cc2s1,-5.17%
5,O=C(CN1CCN(S(=O)(=O)c2cc(Cl)ccc2Cl)CC1)Nc1ccc2c(c1)OCCO2,-3.13%
6,CCCN1Cc2cccc(C(=O)NC(C)c3cccs3)c2C1=O (stereo not given),0.87%
7,O=[N+]([O-])c1ccc(Sc2nnnn2-c2ccccc2)c(Cl)c1,-13%
8,CCOc1ccc(Br)cc1/C(C)=N\NC1=NCCN1,33.2% (active)
9,COc1ccc(C2=CC(=O)OC3(CCCC3)O2)cc1,-0.06%
10,O=C(CCl)NCc1cc(-c2ccc(Cl)cc2)no1,-3.6%
11,CCN1CCN(c2ccc(S(=O)(=O)N3CCCCC3)cc2NC(=O)/C=C/c2ccc([N+](=O)[O-])cc2)CC1,3.5%
12,Cc1ccc(C)c(NC(=O)CSc2nnc(-c3ccccc3)n2N)c1,-20.5%
13,COc1ccc(CC(N)c2csc(Nc3ncccn3)n2)cc1 (stereo not given),15.5%
14,Cc1cccc(NC(=O)CSC2=NN3CCCC(=O)N=C3S2)c1C,-5.97%
15,Cc1cc(-c2nn3c(-c4ccccc4)nnc3s2)c2ccccc2n1,-31.6%
16,CN(Cc1cccs1)c1nc(-c2cccnc2)nc2ccccc12,5.14%
17,COc1ccc(NC(=O)CSc2nnc(-c3ccccn3)n2N)cc1Cl,2.01%
18,CCCc1cc(NCC2CCCO2)n2c(nc3ccccc32)c1C#N (stereo not given),1.26%
19,COc1cccc2c1C(=O)c1c(O)c3c(c(O)c1C2=O)C[C@@](O)(C(C)=O)C[C@@H]3O[C@H]1C[C@H](N)[C@H](O)[C@H](C)O1,94% (active)
20,CCc1ccccc1NC(=O)CSc1nnc([C@@H](NC(=O)OC(C)(C)C)C(C)CC)o1 (stereo not given in full),4.95%
